The list is not random: actives were taken first. Their share in the collection is about 20%.
Cycloheximide cs: affects cycloheximide protein synthesis inhibition readout, counter-screen; AID 2314; cell reporter, cycloheximide protein synthesis inhibition counterscreen; actives 12% (n = 300,000); max response, %; in the data active = max response mostly above about 13%, no sharp cut-off; inactive = mostly below about 14%; also: read at 38.3 µM for the half of the compounds with a filed dose; 0% is about no effect
Pf growth 48h: inhibits P. falciparum growth in the first generation, 48 h. Potency, µM (series often up to 28.7 µM), inactives show top-dose activity change, negative = inhibition, actives largely listed as inhibitors. P. falciparum luciferase growth in erythrocytes, 48 h. actives 5.9% (n = 310,000); also: potency is read from the fitted curve at half-maximal effect; % is scaled to controls: 0 for no effect and ±100 for the full control effect
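Cell-based growth assay: transgenic P. falciparum expressing firefly luciferase, cultured in red cells within RPMI 1640 containing 0.5% w/v Albumax, 24 mM bicarbonate and gentamycin. A drop in luciferase activity indicates inhibition.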
Pf growth 96h: inhibits malaria parasite growth, 96 h. actives 6.9% (n = 320,000). Potency, µM (series often up to 28.7 µM), for inactives: top-dose activity change, negative = inhibition, hits mostly inhibitors. P. falciparum luciferase reporter growth, 96 h; also: potency is read from the fitted curve at half-maximal effect; % is scaled to controls: 0 for no effect and ±100 for the full control effect
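Readout is luminescence from an integrated firefly luciferase in P. falciparum. Red cells, 2% hematocrit and 0.05% parasitemia final, were cultured with compound through two parasite generations (96 hours) at 37 C, 5% CO2.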
HCMV antiviral: blocks human cytomegalovirus replication | HFF cells, HCMV-luciferase reporter, 72 h; hits give low values | activity change, negative = inhibition, % at 57.5 µM | actives 4.5% (n = 410,000) | AID 1259415; in the data active = activity change below about -60%; inconclusive = no clear call, values can overlap the other calls; inactive = above about -39%; also: % is scaled to controls: 0 for no effect and ±100 for the full control effect
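Cell-based, HFFs, 1000 cells/well, 16 h 37C; cpds in DMSO + HCMV-luc, MOI 1 PFU/cell; 72 h 37C; OneGlo luminescence after 5 min RT; norm. to buffer vs Salinomycin 10uM.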
Shiga inhibitor: Shiga toxin inhibition; actives 9.2% (n = 290,000); inhibition, % at 38.7 µM; Vero cells, Shiga toxin protein synthesis inhibition reporter; in the data active = inhibition mostly above about 28%, no sharp cut-off; inactive = mostly below about 43%; also: 0% is about no effect
Active calls of the source: *; i = inactive; ? = inconclusive; · = not tested or not shown; ! = not confirmed by another sample; [ ] = remark or other dose. Unless noted, calls follow the shape of the dose curve; as a rule, active = well fitted inhibition curve with a large enough effect; inconclusive = small, poorly fitted or top-dose-only effect, or another doubt; inactive = no such curve, though single readings can be large or run the other way.

SMILES	Cycloheximide cs	Pf growth 48h	Pf growth 96h	HCMV antiviral	Shiga inhibitor
Cc1c(C)c2ccc(OCC(=O)NCCCn3ccnc3)cc2oc1=O	-6	21%	1%	-23	23
Cc1nn(C)c(C)c1S(=O)(=O)N(CC(=O)NCc1cccs1)c1ccc(C(C)C)cc1	-2	1%	9.3µM*	-29	-8
COc1ccc(/C=C/C(=O)NC(=S)NNC(=O)c2cnccn2)cc1	9	2.1µM*	?	1	5
Cc1cc(C)c(S(=O)(=O)n2nc(C)c(Br)c2C)c(C)c1	-4	-4%	·	27	-12
CCOC(=O)c1c(-c2ccccc2)csc1NC(=O)CSc1ccccc1	5	?	15%	-4	8
N#CCC(=O)N/N=C/c1c(-c2ccccc2)n(-c2ccccc2)c2ccccc12	-2	9.3µM*	?	5	-5
Cc1c(/C=C/C(=O)c2cccs2)cnn1C	33*	151%	14%	-28	96*
COc1cc2c(Nc3ccc(Br)cc3F)ncnc2cc1OCC1CCN(C)CC1	·	0.67µM*	1.5µM*	·	·
Cc1ccc2nc(Cl)c3cc(C(=O)NCCCN(C)Cc4ccccc4)sc3c2c1	·	·	·	-9	·
COc1cccc(Nc2nccc3[nH]c(-c4cccc(C(F)(F)F)c4)nc23)c1	·	·	·	-18	·
Cc1ccc(N2CCN(C(=O)c3cnc(N4CCCCC4)c4ccccc34)CC2)c(C)c1	·	·	·	3	·
CCn1c(SCC(=O)N2CCC(C)CC2)nc2c(c1=O)SC(C)C2 (configuration not stated)	-2	?	6.6µM*	-14	-8
Cc1ccc(-c2nc(=S)c3c(n2Cc2cccnc2)CC(C)(C)OC3)cc1	-4	1%	4%	30	-7
O=C(NCCc1ccc(F)cc1)Nc1ccc2c(c1)OCO2	48*	134%	3%	-25	58*
O=C1NC(=O)C(=Cc2ccc(-c3ccccc3[N+](=O)[O-])o2)C(=O)N1	0	-1%	65%	-2	4
O=C(/C=C/c1ccc(F)cc1)NCc1cccs1	26*	55%	167%	16	94*
CCC1CN(S(=O)(=O)c2cc(-c3onc(C)c3C)ccc2C)c2cc(Cl)ccc2O1 (configuration not stated)	·	·	·	-67*	·
COc1ccc2nc(NC3=NCCC3)sc2c1	53*	140%	·	111	153*
COc1ccc(Cl)cc1C(=O)NCc1nnnn1-c1ccccc1	·	·	·	-1	·
CCn1c(C(C)NC(=O)c2ccc(OC)c(OC)c2)nc2ccccc21 (configuration not stated)	18*	2%	?	36	70*
CCn1c2ccccc2c2cc(NC(=O)CN(C)CC(=O)Nc3ccc(N4CCOCC4)cc3)ccc21	-5	-17%[1.15 µM]	15µM*	?	1
O=C(O)[C@H]1C[C@@H](CP(=O)(O)O)CCN1	4	-5%	1%	·	-8
CCC(=O)Nc1ccc(S(=O)(=O)c2ccc(NC(=O)CC)cc2)cc1	-3	54%	-21%	-28	-3
COc1ccc(CCC(C)NCc2ccc(Cl)c(Cl)c2)cc1 (configuration not stated)	-3	9%	6.6µM*	-9	-13
COc1ccc(-n2c(O)c(C(C)=NCCc3c[nH]c4ccccc34)c(=O)[nH]c2=O)cc1	-2	12µM*	?	35	-6
SMILES	Cycloheximide cs	Pf growth 48h	Pf growth 96h	HCMV antiviral	Shiga inhibitor
Cc1ccc(-n2nnnc2CNC(=O)C(C)C)cc1C	·	·	·	-12	·
COc1ccc(-c2oc3cc(O)c(OC)c(O)c3c(=O)c2OC)cc1	16*	?	?	109	15
NS(=O)(=O)c1ccc(CCNC(=O)c2ccc3nc(Cc4ccccc4)oc3c2)cc1	·	·	·	-3	·
Cc1cnn(Cc2cccnc2)c1N	-3	113%	45%	-10	-4
CCOC(=O)C1CCCN(C(=O)c2ccc3c(c2)N(Cc2cccc(Cl)c2)C(=O)c2ccccc2S3(=O)=O)C1 (configuration not stated)	·	·	·	-63*	·
CC(C)C[C@@H](COc1ccccc1)N1CCN(CCc2ccccc2)CCC1=O	0	-10%	?	23	3
CC(C)c1ccc(NC(=O)COc2ccc(C3SCCS3)cc2)cc1	-4	-4%	-8%	-9	18

From PubChem BioAssay
